Results filed as inconclusive are left out. Unmarked numbers belong to inactive results. The source made the active and inactive calls. Calls come from the whole dose curve; as a rule, active = well fitted cell-killing curve with a large enough effect; inconclusive = small, poorly fitted or top-dose-only effect, or effect the other way; inactive = flat fitted curve, though single readings scatter.
system: Tov112D; test: Primary qHTS to identify gynecologic anti-cancer compounds using libraries of approved drugs and bioactive compounds (AID 1345084); conditions: Gynecologic cancer cell panel viability, ATPlite luminescence, 48 h; series mostly up to 57.5 µM; activity change, negative = cytotoxicity: at the top concentration; note: nearly all actives have a fitted effect of over 55% in size
Outline: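 48 h compound exposure at 37 C, 5% CO2; five-point qHTS. ATPlite luminescence readout of cell ATP.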
% is set by controls: 0 for no effect and ±100 for the full control effect.

SMILES	activity change, negative = cytotoxicity	Potency
CCC(C)C(C)(COC(N)=O)COC(N)=O (centres undefined)	-0.781%	–
CN1CCC(O)(c2ccc(F)cc2)C(C(=O)c2ccc(F)cc2)C1 (centres undefined)	0.0828%	–
CCC1(c2ccc(N)cc2)CCC(=O)NC1=O (centres undefined)	-11.1%	–
C[C@]12Cc3cn[nH]c3C[C@@H]1CC[C@@H]1[C@@H]2CC[C@@]2(C)[C@H]1CC[C@]2(C)O	2.73%	–
[N-]=[N+]=CC(=O)OC[C@H](N)C(=O)O	-6.88%	–
COc1cc(CCN)cc(OC)c1OC	-1.07% [at 116 µM]	–
CCC(CC)(CNC(=O)CCCO)c1cccc(OC)c1	2.82%	–
C=C(C)[C@H]1CN[C@H](C(=O)O)[C@H]1CC(=O)O	3.55%	–
C[C@]12CC[C@H]3[C@@H](CCC4=CC(=O)CC[C@@H]43)[C@@H]1CC[C@@H]2OC(=O)CCC1CCCCC1	-1.72%	–
Nc1nc(N)nc(NC2CC2)n1	-6.38%	–
O=C1OC(CCN2CCCCC2)OC1(c1ccccc1)c1ccccc1 (centres undefined)	19.8%	–
O=C1CN=C(c2ccccc2)c2cc([N+](=O)[O-])ccc2N1	-3.38%	–
CN1CC[C@]23c4c5ccc(O)c4O[C@H]2[C@@H](O)C=C[C@H]3[C@H]1C5	-5.8% [at 116 µM]	–
CN1C(=O)COc2c(C(=O)NC3CN4CCC3CC4)cc(Cl)cc21 (centres undefined)	4.3%	–
CC(C)(N)Cc1ccccc1Cl	-0.213%	–
CC(Cc1ccccc1)N(C)Cc1ccco1 (centres undefined)	-1.9%	–
Clc1cccc(SC2CCNCC2)n1	-0.223%	–

SMILES	activity change, negative = cytotoxicity	Potency
C=CCC1(C(C)CC)C(=O)NC(=O)NC1=O (centres undefined)	4.27%	–
CCN[C@@H](C)Cc1ccccc1	-18.3% [at 116 µM]	–
Clc1ccccc1N1CCNCC1	8.27%	–
O=C(O)CCCc1ccc(N(CCCl)CCCl)cc1	3.19%	–
C[C@]12CC[C@H]3[C@@H](CC[C@@]45O[C@H]4C(O)=C(C#N)C[C@]35C)[C@H]1CC[C@H]2O	2.68%	–
O=c1[nH]c2ccccc2n1C1CCNCC1	1.14%	–
C=CCN1C[C@H](C)N([C@H](c2ccc(C(=O)N(CC)CC)cc2)c2cccc(OC)c2)C[C@H]1C	–	inactive
c1ccc(N2CCNCC2)cc1	12.1%	–
CCCOC(=O)c1cncn1C(C)c1ccccc1 (centres undefined)	13.6%	–
C[C@]12CC[C@H]3[C@@H](CCC4=CC(=O)CC[C@@H]43)[C@@H]1CC[C@@H]2OC(=O)CCc1ccco1	5.13%	–
CC(Cc1ccccc1)NCCn1cnc2c1c(=O)n(C)c(=O)n2C (centres undefined)	-5.66% [at 116 µM]	–
C#CC(O)(C=CCl)CC (centres undefined)	1.89%	–
CCc1cc2c(s1)-n1c(C)nnc1CN=C2c1ccccc1Cl	7.11%	–
CC[N+]1(CC)CCC(OC(=O)C(O)(c2ccccc2)c2ccccc2)C1 (centres undefined)	7.43%	–
CC(=O)C1CCOC1=O (centres undefined)	9.65%	–
ClCCN1CCCC1	8.31%	–
COc1c2c(cc3c1OCO3)CCN(C)C2	-12.8%	–

From PubChem BioAssay (NCATS)
